UBC13 polyUb: human UBC13 polyubiquitination inhibition; P61088; UBC13 polyubiquitin chain formation, TR-FRET; inhibition, % at 20 µM; 0.47% of 330,000 active; in the data active means inhibition above about 45%, passing the limit was not always enough; inconclusive means no clear call, values can overlap the other calls
Target sequence (P61088 whole entry, looked up): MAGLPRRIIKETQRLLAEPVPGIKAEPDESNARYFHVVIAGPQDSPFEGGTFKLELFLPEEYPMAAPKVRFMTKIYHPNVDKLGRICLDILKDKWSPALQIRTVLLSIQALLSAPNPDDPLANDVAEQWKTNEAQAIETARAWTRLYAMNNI
MEKK2 WT-MEK5: raises or lowers MEK5 binding to wildtype human MEKK2 PB1 domain. bead flow cytometry, Alexa488-MEK5 binding to MEKK2 WT; actives lie on both sides. binding response (% of control), % at 10 µM. 1.1% of 290,000 active; in the data active means binding response below about 67% or above about 130%; inconclusive means no clear call, values can overlap the other calls; inactive means in between
MEKK3 PB1 HTS: modulators (inhibitors or enhancers) of MEK5 binding to human MEKK3 PB1 domain; Q99759; bead-based flow cytometry, Alexa488-MEK5 binding to MEKK3; actives lie on both sides; 0 = blocked by unlabeled MEK5, 100 = vehicle; binding response (% of control), % at 10 µM; 1.4% of 290,000 active; AID 1529;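 active means binding response more than 3 SD above or below the average of its plate-row segment, actives on both sides; inconclusive means wells at one plate position flagged as instrument error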;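 further: Alexa488 bead fluorescence after subtracting the streptavidin-only scavenger bead signal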
MEKK2 mut-MEK5: signal of MEK5 binding to mutant human MEKK2 PB1 domain. percent response, % at 10 µM. AID 1530. 0.35% of 290,000 active. bead flow cytometry, Alexa488-MEK5 binding to MEKK2 mutant; in the data active means percent response above about 24%, passing the limit was not always enough
Rce1 inh: inhibitors of yeast Ras-converting enzyme; Q03530; yeast membranes, quenched prenylated peptide cleavage fluorescence; calls only; 0.27% of 290,000 active;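 active means fall in fluorescence gain of 50% or more versus controls, with final raw signal at or below 3038400; inconclusive means same 50% fall but final raw signal above 3038400; inactive means fall in fluorescence gain under 50%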
Target sequence (Q03530 whole entry, looked up): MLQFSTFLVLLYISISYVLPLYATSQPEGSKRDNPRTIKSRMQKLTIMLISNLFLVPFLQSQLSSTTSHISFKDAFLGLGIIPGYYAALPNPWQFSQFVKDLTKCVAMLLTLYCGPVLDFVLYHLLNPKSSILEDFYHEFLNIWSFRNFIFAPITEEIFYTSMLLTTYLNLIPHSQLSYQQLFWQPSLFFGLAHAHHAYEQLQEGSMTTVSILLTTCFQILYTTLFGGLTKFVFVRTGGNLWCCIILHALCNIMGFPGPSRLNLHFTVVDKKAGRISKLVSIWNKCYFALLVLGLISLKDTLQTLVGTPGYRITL
Numbers stand for hits; 0 = inactive; ? = inconclusive; - = no result shown; + = active, no number. The list is not random: actives were taken first. Their share in the collection is about 2.5%.

SMILES	UBC13 polyUb	MEKK2 WT-MEK5	MEKK3 PB1 HTS	MEKK2 mut-MEK5	Rce1 inh
C#CCOCCOCCOCCNc1nc(N2CCN(C(=O)C([C@@H](C)O)n3cc([C@@H](N)CCCCN)nn3)CC2)nc(N2CCN(C(=O)[C@H](CCCCN)n3cc([C@@H](N)[C@H](C)CC)nn3)CC2)n1 (some centres not stated)	104	-	-	-	-
O=C1Nc2ccccc2C1=Nc1ccc(F)cc1	0	0	0	0	0
Cc1ccc(C)c(S(=O)(=O)N2CCN(c3nc(-c4cccnc4)nc4ccccc34)CC2)c1	0	-	-	-	-
COc1cc(/C=N/NC(=O)c2ccc(O)cc2)ccc1OCC(=O)N1CC(C)OC(C)C1 (configuration not stated)	0	0	0	0	0
CN(C)CC(O)CN1C(=O)NC(C)(C)C1=O (configuration not stated)	0	0	0	0	0
COCCN(C(=O)Cc1cccs1)C(C(=O)NC1CCCC1)c1cc(OC)c(OC)c(OC)c1 (configuration not stated)	0	0	0	0	0
CCN1CCN(CCCNC(=O)c2ccc(/C=C3/Oc4ccccc4N(Cc4cccc(C)c4)C3=O)cc2)CC1	64.0	169.0	0	34.0	0
CCOC(=O)N1CCN(C(=O)c2oc3ccc(S(=O)(=O)N4CCCCC4)cc3c2C)CC1	0	0	0	0	0
O=C(COC(=O)C12CC3CC(CC(C3)C1)C2)Nc1ccc([N+](=O)[O-])cc1Cl	0	0	0	0	0
COc1ccc(C(CNC(=O)Cc2c(F)cccc2Cl)N2CCCCC2)cc1 (configuration not stated)	0	0	0	0	0
CCN1CCN(Cc2c(O)ccc3c(=O)c(-c4ccccc4OC)coc23)CC1	0	0	0	0	+
COc1ccc(C)c2sc(N(CCN(C)C)C(=O)/C=C/c3cccs3)nc12	0	145	0	0	0
C#CCOCCOCCOCCNc1nc(N2CCN(C(=O)CCCCCCCCCCNC(=O)[C@H](CCCN=C(N)N)n3cc(C[C@@H](C)CC)nn3)CC2)nc(N2CCN(C(=O)CCCCCCCCCCNC(=O)[C@@H]([C@H](C)CC)n3cc(CCCCCN)nn3)CC2)n1	122	-	-	-	-
COc1ccc(C2=NN(C(=O)CSc3ncccn3)C(c3cccc(OC)c3OC)C2)cc1 (configuration not stated)	0	-7.0	0	0	0
Cc1ccc2c(c1)c1c3n2CCN(C(=O)CN2CCN(C)CC2)C3CCC1 (configuration not stated)	0	0	0	0	0
Cc1ccc(C(C)C)c(OCc2nn(CC(=O)c3ccc(Cl)cc3)c3[n+]2CCCCC3)c1	0	192	0	0	0
c1ccc(Nc2nc(NCC3CCCO3)c3ccccc3n2)cc1 (configuration not stated)	0	0	0	0	0
c1ccc(C2(Cn3ccc4ccccc43)OCCO2)cc1	0	12	0	0	0
COc1ccc(C)c2sc(NC(=O)C3=COCCO3)nc12	0	0	0	0	+
CCOc1cccc(-c2c(C(=O)N/N=C/c3c(F)cccc3Cl)nnn2-c2nonc2N)c1	0	0	0	0	+
COc1ccc(OCC(O)CNC(=O)c2ccccc2)cc1 (configuration not stated)	0	0	0	0	0
COc1ccc(-n2c(SCC(=O)Nc3cc(C)on3)nc3ccccc3c2=O)cc1Cl	0	-	0	83	0
CCOc1ccc(NCc2cccn2-c2nnc(N3CCC(C(=O)NCCCN4CC(C)CC(C)C4)CC3)s2)cc1 (configuration not stated)	0	137	0	0	0
COc1ccc(N(C(=O)c2snc(C(N)=O)c2N)C(C(=O)NC2CCCC2)c2ccc(OC)c(OC)c2)cc1 (configuration not stated)	0	0	0	0	0
Cc1ccccc1SC1CCN(C(=O)C2CCC(=O)N(C3CC3)C2)CC1 (configuration not stated)	0	0	0	0	0
SMILES	UBC13 polyUb	MEKK2 WT-MEK5	MEKK3 PB1 HTS	MEKK2 mut-MEK5	Rce1 inh
CC1=NN(C(=S)Nc2ccccc2)C(C)(C)C1	0	0	0	0	-
CN(C(=O)c1c(Br)cnn1C)C12CC3CC(CC(C3)C1)C2	-	0	144.0	0	-
C=CCNC(=O)c1cc2c(=O)n3cc(C)ccc3nc2nc1NCC1CCCO1 (configuration not stated)	0	0	0	0	+
OCCN(CCO)c1ccc2ccccc2c1	0	0	0	0	+
CN(C)c1ccc(/C=N/NC(=O)CNC(=O)c2ccc3c(c2)OCCO3)cc1	0	0	0	0	+
Cc1ccc(-c2cc[n+](Cc3ccccc3)cc2)cc1	0	0	0	0	0
COc1ccc(C(OCC(O)CNCCc2ccccc2)c2ccc(OC)cc2)cc1 (configuration not stated)	-	151.0	0	0	0
COc1ccc(CNCCC(c2ccc(F)cc2)c2ccc(OC)cc2)cc1 (configuration not stated)	0	140.0	0	0	0
O=C(N/N=C/c1ccc(OC(=O)c2ccccc2)c([N+](=O)[O-])c1)c1ccc(O)cc1	0	0	0	0	0
COC(C[C@H](O)C[C@H](O)[C@@H](C)OCc1ccccc1)OC	0	0	0	0	+
Cc1ccc2occ(/C=N/NC(=O)c3ccc(O)cc3)c(=O)c2c1	0	0	0	0	0
Cc1cccc(Nc2ccccc2C(=O)OCC(=O)N(C)C2CCS(=O)(=O)C2)c1C (configuration not stated)	0	0	0	0	+
CCOC(=O)c1c(-c2ccccc2)csc1/N=C/C1C(=O)CCCC1=O	0	0	0	70	0
CCc1cc(=O)oc2cc(C)cc(OCC(=O)N3CCC(C(=O)O)CC3)c12	0	0	0	0	0
Cc1ccc(C(=O)N/C(=C\c2ccc(-c3ccc([N+](=O)[O-])cc3)o2)C(=O)NC2CCS(=O)(=O)C2)cc1 (configuration not stated)	0	4.0	0	0	0
CCCc1c(C)nc(N2CCN(c3ccccc3OC)CC2)[nH]c1=O	0	0	0	0	0
CCC(C)N(C(=O)COc1ccc(Cl)c2cccnc12)C1CCS(=O)(=O)C1 (configuration not stated)	55	-	-	-	0
COc1ccccc1N1CCN(C2CCCN(C(=O)CCc3ccccn3)C2)CC1 (configuration not stated)	0	0	0	0	0
COc1cc(/C=C/c2nc3ccc([N+](=O)[O-])cc3s2)ccc1OCC(=O)O	0	0	0	0	0
O=C(CCNC(=O)c1ccccc1)N=Nc1c(O)[nH]c2ccccc12	0	0	0	94	0
COc1ccc(NS(=O)(=O)c2cc(NC(=O)c3ccc(=O)[nH]c3)ccc2N2CCCC2)cc1	0	0	0	0	0
COc1cccc(OC)c1OCCCCCCN1CCN(C)CC1	0	0	0	0	0
Cc1cc(C)cc(NC(=O)N2CCN(S(C)(=O)=O)CC2)c1	0	0	0	0	0
O=C(Nc1ccccc1)c1cccc(S(=O)(=O)Oc2ccc([N+](=O)[O-])cc2)c1	0	0	0	0	0
O=C(C(Cc1ccccc1)N1C(=O)c2ccccc2C1=O)N1c2ccccc2CCc2ccccc21 (configuration not stated)	0	0	0	0	+
C/C(=N\Nc1ccc([N+](=O)[O-])cc1)c1ccc(C#N)cc1	0	0	0	0	0
CCOc1cc(S(=O)(=O)N(Cc2ccccc2)Cc2ccccc2)c(OCC)cc1-n1cnnn1	-	-	-	-	+
CCOC(=O)C1=C(C)N(CCCC(=O)O)C(=O)NC1c1ccccc1Cl (configuration not stated)	0	0	0	0	0
S=C(NCc1ccccc1Cl)Nc1ccccc1Cl	0	0	0	0	-
